# KB-V1 cytotox: qHTS assay for MDR1-selective chemotherapeutics: Primary screen using the drug-selected MDR subline cells KB-V1; Potency, µM (series often up to 46.1 µM), actives largely listed as cytotoxic; KB-V1 MDR cells viability, CellTiter-Glo, 72 h; actives 3.4% (n = 400,000); AID 1347076, 2019; note: % is set by controls: 0 for no effect and ±100 for the full control effect; nearly all actives have a fitted effect of over 60% in size
#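 Following 72 h at 37 degrees C with compound, KB-V1 cell viability was read by CellTiter-Glo luminescence, medium being phenol-red-free DMEM plus 10% FBS; concentration-response parameters came from normalized, curve-fitted qHTS data.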
# KB-3-1 cytotox: qHTS assay for MDR1-selective chemotherapeutics: Primary screen using the parental adenocarcinoma cell KB-3-1 | KB-3-1 viability, CellTiter-Glo ATP luminescence, 72 h | Potency, µM (highest dose often 46.1 µM), hits mostly cytotoxic | actives 1.4% (n = 400,000); note: % is set by controls: 0 for no effect and ±100 for the full control effect; nearly all actives have a fitted effect of over 60% in size
#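 Screening of KB-3-1 cells (DMEM, 10% FBS, phenol-red free) ran from lowest to highest compound concentration; after 72 h at 37 °C viability was read luminescently and curves fitted.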
# HT1080 IDH1KD tx: qHTS for induction of synthetic lethality in tumor cells producing 2HG: qHTS for the HT-1080-IDH1KD cell line | actives 2% (n = 360,000) | AID 686971, 2013 | HT-1080 IDH1 knockdown viability, ATP luminescence, 48 h | Potency, µM (top dose mostly 46.1 µM), inactives show at the highest dose activity, negative = toxicity, hits mostly cytotoxic;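 note: 0% = DMSO wells and -100% = cell-free medium wells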
#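 HT-1080-IDH1KD cells (IDH1 knocked down), 750/well in RPMI with 5% FBS, treated with compound 48 h at 37 degrees C. Viability by CellTiter-Glo luminescence, normalised to DMSO and no-cell wells; concentration-response curves classed.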
# SW480 rereplic: A quantitative high throughput screen for small molecules that induce DNA re-replication in SW480 colon adenocarcinoma cells. SW480 DNA re-replication, Hoechst DNA content imaging, 48 h. actives 1.8% (n = 340,000). Potency, µM (top dose mostly 46.1 µM), for the others: top-dose re-replication activation, hits mostly activators; note: % of control where 0% means no effect; nearly all actives have a fitted effect of over 55% in size
#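 Quantitative HTS format with DMSO vehicle controls; 48 hr drug incubation at 37 C, then 40 min Hoechst staining and scanning imager measurement at 405 nm excitation.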
# HT1080NT lethal: qHTS for induction of synthetic lethality in tumor cells producing 2HG: qHTS for the HT-1080-NT fibrosarcoma cell line | AID 686970, 2013 | actives 1.6% (n = 360,000) | Potency, µM (top dose mostly 46.1 µM), for the others: at the highest dose activity, negative = less viability, hits mostly cytotoxic | HT-1080-NT fibrosarcoma viability, CellTiter-Glo ATP luminescence, 48 h;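 note: NT is the 2HG producing partner of a matched IDH1 knockdown line; 0% = DMSO-treated cells and -100% = media-only wells without cells; nearly all actives have a fitted effect of over 55% in size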
#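 Luminescent CellTiter-Glo readout after 48 hours of compound exposure at 37 degrees C defined viability of HT-1080-NT cells. Activity was normalized to DMSO wells and cell-free media wells; concentration-response curves were fitted and assigned curve classes.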
# MCF10A rerep: A quantitative high throughput screen for small molecules that induce DNA re-replication in MCF 10a normal breast cells; Potency, µM (series often up to 46.1 µM), without a hit: at the highest dose activity, positive = re-replication, usual class: activators; MCF 10A DNA re-replication, Hoechst nuclear intensity, 48 h; actives 2.9% (n = 350,000); note: % of control where 0% means no effect; nearly all actives have a fitted effect of over 50% in size
# * marks the source's active call; other numbers are inactive results; i = inactive; ? = inconclusive; / = not tested or not shown; ! = not active in a repeat. Sampled rows, rich in hits. Any-hit rate of the full collection: about 7.9%. Calls come from the whole dose curve; as a rule, active = well fitted curve in the direction sought with a large enough effect; inconclusive = small, poorly fitted or top-dose-only effect, or another doubt; inactive = no such curve, though single readings can be large; an effect the other way counts as inactive or inconclusive. Potency is the fitted concentration of half-maximal effect.
SMILES,KB-V1 cytotox,KB-3-1 cytotox,HT1080 IDH1KD tx,SW480 rereplic,HT1080NT lethal,MCF10A rerep
Cc1ccc(S(=O)(=O)N2CCCCC2CCNC(=O)C(=O)NC2CC2)cc1 (centres undefined),8.2µM*,i,-0.3%,4.0%,-2.7%,7.0%
CC1CCCCN1C(=O)c1ccc(COc2ccc([N+](=O)[O-])cc2)o1 (centres undefined),18.4µM*,i,16.6%,-34.2%,7.0%,?
CN1CCN(C(=O)c2ccc(S(=O)(=O)N(C)c3ccccc3)cc2)CC1,i,i,11.3%,/,13.3%,/
CCCCN1C(=O)C(=O)N(CC(=O)Nc2cc(S(=O)(=O)N(C)C)ccc2C)C1=O,i,i,6.3%,-4.0%,9.2%,-3.2%
COc1ccc(-n2cnnc2SCC(=O)NC2CCCCC2)cc1,23.1µM*,i,-10.1%,3.0%,-7.2%,1.1%
O=C(CCN1C(=O)c2ccc(Br)cc2C1=O)NC1CCCCC1,i,i,7.4%,-1.7%,8.2%,-0.2%
Cc1ccc(C(=O)Nc2ccc(C)c(S(=O)(=O)Nc3ccccc3Cl)c2)s1,?,23.1µM*,?,16.3%,-20.9%,?
CN[C@H]1CC[C@@H](c2ccc(Cl)c(Cl)c2)c2ccccc21,20.6µM*!,?,/,?,7.31µM*,?
COc1ccc(C(CNc2nc(-c3cccnc3)nc3ccccc23)N(C)C)cc1 (centres undefined),i,i,16.4µM*,245.3%,16.4µM*,?
CC(=C/c1ccccc1)/C=N/NC(=O)c1nnn(-c2nonc2N)c1CN1CCC(C)CC1,?,i,-2.1%,?,-0.1%,6.1%
COc1ccc(CN(Cc2ccccc2)C(=O)C2CC2)cc1COc1ccc(NC(C)=O)cc1,/,/,-25.3%,/,-20.1%,/
COc1ccc(-n2ncc3c(SCC(=O)N4CCN(c5ccccc5OC)CC4)ncnc32)cc1,9.2µM*,i,-0.8%,0.9%,-2.5%,?
O=C(NCc1ccccn1)c1c(-c2ccccc2)sc2ccccc12,i,i,2.6%,1.1%,0.0%,2.3%
COc1ccc(S(=O)(=O)N2CCc3ccccc32)cc1C(=O)Nc1ccc(NC(C)=O)cc1,i,i,-25.1%,?,?,23.1µM*
COc1ccccc1-n1cnc2cc(NS(=O)(=O)c3ccc(Br)cc3)ccc21,11.6µM*,i,?,14.4%,-14.7%,?
CCc1ccc(C(=O)c2cn(CC(=O)NC3CCCCC3)c3nc(C)ccc3c2=O)cc1,i,i,/,/,/,/
CCOc1ccc(NC(=O)Cn2c(=O)oc3cc(S(=O)(=O)NC4CCCC4)ccc32)cc1,i,i,/,/,/,/
CCC(c1nnnn1-c1ccc2c(c1)OCCO2)N1CCN(c2ccc(F)cc2)CC1 (centres undefined),10.3µM*,?,?,/,-12.4%,/
CCOC(=O)Nc1ccc2nc(Sc3ccc(Cl)cc3)sc2c1,i,i,?,16.4µM*,?,?
Cn1c(-c2ccccc2)n[nH]c1=S,i,i,23.3%,-9.4%,?,0.6%
Cc1ccc(C(=O)CN2/C(=C(\O)c3ccccc3)C(=O)c3ccccc3S2(=O)=O)c(C)c1,2.31µM*,?,?,?,?,?
CCc1ncnc2cc(OC)c(OC)cc12,/,/,/,0.1%,/,16.6%
C[C@H]1CN(S(=O)C(C)(C)C)[C@H](CCO)/C1=C\c1ccccc1 (some centres undefined),i,i,-3.9%,-54.1%,-2.5%,-1.7%
CC1(C(=O)NCc2ccccc2)CN(S(C)(=O)=O)CC(=O)N1CCc1ccc(O)cc1 (centres undefined),i,i,11.7%,/,1.7%,/
